Measured values reported in PubChem BioAssay (NCI).
Compounds without any hit were thinned out: in the full panel of roughly 83,000, 20% have a hit.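 Negative percent growth values reflect cell death: -40 means 40% of the cells present at the start died, and -100 means all died.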 Activity calls are given as the source filed them. The calls were made as follows: active = growth percent below 10; inactive = the rest.

What was measured:
Assay in all cases: NCI-60 one-dose screen, 48 h (100 = growth as untreated, 0 = no growth, -100 = all killed)
Settings in all cases: 10 µM
HCT-15 colon = system: HCT-15 colon
SNB-75 CNS = system: SNB-75 CNS
SNB-19 CNS = system: SNB-19 CNS
PC-3 prostate = system: PC-3 prostate
SK-MEL-5 melanoma = system: SK-MEL-5 melanoma
UACC-62 melanoma = system: UACC-62 melanoma
SK-MEL-28 melanoma = system: SK-MEL-28 melanoma
SN12C renal = system: SN12C renal
UO-31 renal = system: UO-31 renal
ACHN renal = system: ACHN renal
CAKI-1 renal = system: CAKI-1 renal
A498 renal = system: A498 renal
MOLT-4 leukemia = system: MOLT-4 leukemia
U251 CNS = system: U251 CNS
SK-MEL-2 melanoma = system: SK-MEL-2 melanoma
EKVX NSCLC = system: EKVX NSCLC
TK-10 renal = system: TK-10 renal
CCRF-CEM leukemia = system: CCRF-CEM leukemia
LOX IMVI melanoma = system: LOX IMVI melanoma
HT29 colon = system: HT29 colon

Measured: growth

C[C@]12CC[C@@H]3c4ccc(O)cc4CC[C@H]3[C@@H]1CC[C@@H]2NS(=O)(=O)c1ccc(C(F)(F)F)cc1
inactive: HCT-15 colon 32.7% | SNB-75 CNS 62.1% | SNB-19 CNS 97.5% | PC-3 prostate 24.2% | SK-MEL-5 melanoma 41.2% | UACC-62 melanoma 73.5% | SK-MEL-28 melanoma 73.1% | SN12C renal 42% | UO-31 renal 13.6% | ACHN renal 26.9% | CAKI-1 renal 38.6% | A498 renal 61.3% | MOLT-4 leukemia 11.7%

CC1C(=NC(=O)c2cnccn2)C(C)C(c2ccc(Cl)cc2)NC1c1ccncc1 (stereo unspecified)
inactive: HCT-15 colon 78.8% | SNB-75 CNS 78.5% | SNB-19 CNS 88.4% | U251 CNS 76.4% | PC-3 prostate 75.6% | SK-MEL-5 melanoma 88.2% | UACC-62 melanoma 91.3% | SK-MEL-28 melanoma 101% | SK-MEL-2 melanoma 104% | EKVX NSCLC 88.6% | SN12C renal 93.3% | TK-10 renal 130% | ACHN renal 91.5% | A498 renal 115% | CCRF-CEM leukemia 79.5% | MOLT-4 leukemia 78.5%

COc1cc(-c2ccc[nH]2)[nH]c1/C=C1\N=C(C)C(C(=O)NC(C)C)=C1C
inactive: SNB-19 CNS 74.5% | U251 CNS 31.4% | EKVX NSCLC 35.4% | SN12C renal 38.3% | TK-10 renal 17.7% | ACHN renal 12.6% | CAKI-1 renal 20% | A498 renal 67.7%
active: HCT-15 colon 8.9% | SNB-75 CNS -13.7% | SK-MEL-5 melanoma -88.4% | UACC-62 melanoma -33.5% | LOX IMVI melanoma -62.6% | MOLT-4 leukemia -14.2%

Cc1cn(-c2cccc(NC(=O)c3ccc(C)c(Nc4nccc(-c5cccnc5)n4)c3)c2)cn1
active: HT29 colon -43.4% | SNB-75 CNS -45% | UACC-62 melanoma 3.99% | LOX IMVI melanoma -65.5% | SK-MEL-28 melanoma -37.6% | SN12C renal -4.51% | UO-31 renal -22.6% | TK-10 renal -46.3% | ACHN renal -31.9% | MOLT-4 leukemia 5.78%
inactive: SNB-19 CNS 51.2% | PC-3 prostate 34.4% | SK-MEL-5 melanoma 40.2% | SK-MEL-2 melanoma 75.8% | CCRF-CEM leukemia 25%

CSc1ccc(-c2cc(-c3ccc(NC(=O)CCCN4CCCC4)cc3)nc(-c3ccc(NC(=O)CCCN4CCCC4)cc3)c2)cc1
active: MOLT-4 leukemia 4.93%
inactive: HCT-15 colon 88.6% | SNB-75 CNS 45.2% | SNB-19 CNS 49.2% | PC-3 prostate 40.8% | SK-MEL-5 melanoma 91.8% | UACC-62 melanoma 93.4% | SK-MEL-28 melanoma 94.7% | SN12C renal 77.8% | UO-31 renal 84.9% | TK-10 renal 73.8% | ACHN renal 86.1% | CAKI-1 renal 83.6% | A498 renal 74.2%

COc1cc(C2CC(c3ccc4c(c3)OCO4)=NN2c2ccccc2)cc(OC)c1OC (stereo unspecified)
inactive: HCT-15 colon 81% | SNB-75 CNS 58.8% | SNB-19 CNS 84.8% | U251 CNS 38.9% | PC-3 prostate 92.6% | SK-MEL-5 melanoma 86% | UACC-62 melanoma 76.7% | LOX IMVI melanoma 89.4% | SK-MEL-2 melanoma 108% | EKVX NSCLC 89.4% | SN12C renal 90.9% | TK-10 renal 112% | CAKI-1 renal 75.4% | A498 renal 97.9% | CCRF-CEM leukemia 80.8% | MOLT-4 leukemia 82.3%

C#C[C@]1(O)CCC2C3CCc4cc(OC5CCCC5)ccc4C3CC[C@@]21C (stereo partly specified)
inactive: HCT-15 colon 24% | SNB-75 CNS 96% | SNB-19 CNS 104% | U251 CNS 69.9% | PC-3 prostate 57.9% | SK-MEL-5 melanoma 100% | UACC-62 melanoma 81.1% | LOX IMVI melanoma 42% | SK-MEL-28 melanoma 103% | EKVX NSCLC 86.3% | SN12C renal 70.9% | UO-31 renal 72.5% | TK-10 renal 86.9% | ACHN renal 73.3% | CAKI-1 renal 42% | A498 renal 85.1% | CCRF-CEM leukemia 85.4% | MOLT-4 leukemia 59.8%

CCn1c(CSc2nc3ccccc3c(=O)n2CCc2ccccc2)n[nH]c1=S
inactive: HT29 colon 88.2% | SNB-75 CNS 107% | SNB-19 CNS 106% | PC-3 prostate 83.9% | SK-MEL-5 melanoma 82.4% | UACC-62 melanoma 85.2% | LOX IMVI melanoma 74.2% | SK-MEL-28 melanoma 106% | SK-MEL-2 melanoma 103% | SN12C renal 104% | UO-31 renal 76.5% | TK-10 renal 98% | ACHN renal 96.8% | CCRF-CEM leukemia 83.9% | MOLT-4 leukemia 71%

CNC(=O)c1cc(Oc2ccc3c(c2)sc2nc(-c4ccc(N)cc4)cn23)ccn1
inactive: HCT-15 colon 11% | SNB-75 CNS 38.4% | SNB-19 CNS 32.1% | U251 CNS 11.5% | PC-3 prostate 29.2% | LOX IMVI melanoma 22.7% | SK-MEL-28 melanoma 66.1% | EKVX NSCLC 40.9% | UO-31 renal 43.8% | TK-10 renal 57.4% | ACHN renal 29.1% | CAKI-1 renal 43.9% | A498 renal 26.7% | MOLT-4 leukemia 15%
active: SK-MEL-5 melanoma -0.651%
